As usually defined, the AC50 is the midpoint of the concentration-response curve, whichever way the signal moves.

“And” between values parts separate entries of the source, which are not always exact repeats. Identical values can stand only once. Results filed as inconclusive are left out. A structure can be active in one record and inactive in another. The source made the active and inactive calls. Rule for the calls, unless noted: active = hit-call score of the fitted dose curve at least 0.9, where 1 is the maximum; inactive = score below 0.9.

Test [1] is described as follows: CEETOX_H295R_11DCORT: CeeTox H295R High-throughput Steroidogenesis Assay for 11-Deoxycortisol (11DCORT) (AID 2283432).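 For AC50: human adrenal H295R cells prestimulated with 10 µM forskolin for 48 h; 11-deoxycortisol secreted into the medium measured by LC-MS/MS.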 The following applies: actives raise or lower the signal. The essentials: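 H295R cells; 10 uM forskolin prestim 48 h; compound in 0.1% DMSO 48 h; media extracted with MTBE; 11-deoxycortisol by LC-MS/MS, 7-point standard curve; gain/loss vs DMSO baseline; viability by MTT in same wells.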

Test [2] can be described thus: CEETOX_H295R_OHPREG: CeeTox H295R High-throughput Steroidogenesis Assay for OH-Pregnenolone (OHPREG) (AID 2283434). To be noted: actives raise or lower the signal. The essentials:
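Readout: HPLC-MS/MS of 17alpha-hydroxypregnenolone in medium after 48 h chemical exposure of H295R cells pretreated with forskolin. Values fitted bidirectionally relative to DMSO; chemicals reducing viability to 20–70% were retested after 10-fold dilution.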

Test [3] is described as follows: CEETOX_H295R_OHPROG: CeeTox H295R High-throughput Steroidogenesis Assay for OH-Progesterone (OHPROG) (AID 2283435).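 For AC50: human adrenal H295R cells primed 48 h with 10 µM forskolin; 17alpha-hydroxyprogesterone secreted into medium measured by HPLC-MS/MS.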 The following applies: actives raise or lower the signal. The essentials: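 Steps: seed H295R cells and adhere overnight; stimulate with 10 uM forskolin for 48 h; replace with chemical-containing medium (0.1% DMSO) for 48 h; extract medium with MTBE; quantify 17alpha-hydroxyprogesterone by reverse-phase C18 HPLC-MS/MS against a 7-point curve.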

Test [4] is described as follows: CEETOX_H295R_ANDR: CeeTox H295R High-throughput Steroidogenesis Assay for Androstenedione (ANDR) (AID 2283436).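 Note: human H295R adrenal cells exposed for 48 h with androstenedione measured in medium.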 To be noted: actives raise or lower the signal. The essentials: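 Steroidogenesis in H295R adrenal cells after 48 h dosing; androstenedione quantified by LC-MS/MS, with DMSO as negative control and baseline for bidirectional curve fitting.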
Test [5] in a line: CEETOX_H295R_CORTISOL: CeeTox H295R High-throughput Steroidogenesis Assay for Cortisol (AID 2283438). To be noted: actives raise or lower the signal. Put shortly:
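Cortisol synthesis by H295R cells is measured 48 h after chemical dosing, following a 48 h stimulation with 10 uM forskolin. Hormone is extracted and quantified by HPLC-MS/MS, and activity is fitted bidirectionally against the DMSO control.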

Test [6] is described as follows: CEETOX_H295R_DOC: CeeTox H295R High-throughput Steroidogenesis Assay for DOC (AID 2283439). The following applies: actives raise or lower the signal. The essentials: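 Steps: seed H295R, adhere overnight; 10 uM forskolin 48 h; replace with chemical medium (0.1% DMSO) 48 h; collect medium, MTBE extraction, HPLC-MS/MS for DOC. Viability then checked by MTT; cytotoxic chemicals diluted until viability ≥70%.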

The nature of test [7]: CEETOX_H295R_ESTRADIOL: CeeTox H295R High-throughput Steroidogenesis Assay for Estradiol (AID 2283440).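 Note: estradiol secreted into medium quantified by LC-MS/MS after dansyl derivatisation.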 To be noted: actives raise or lower the signal. Put shortly: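 H295R, 48 h forskolin (10 uM) prestim → 48 h compound, 0.1% DMSO final. Estradiol in medium: MTBE extraction, dansyl chloride derivatization, LC-MS/MS. Fit bidirectional vs DMSO baseline; MTT viability in same wells.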

Test [8] is described as follows: CEETOX_H295R_ESTRONE: CeeTox H295R High-throughput Steroidogenesis Assay for Estrone (AID 2283441). To be noted: actives raise or lower the signal. Put shortly:
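Estrone secreted into medium quantified by LC-MS/MS after dansyl chloride derivatization, following 48 h chemical exposure (0.1% DMSO final) of forskolin-prestimulated (10 uM, 48 h) H295R cells; gain or loss fitted against DMSO; MTT viability in same wells.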

Test [9] can be described thus: CEETOX_H295R_PROG: CeeTox H295R High-throughput Steroidogenesis Assay for Progesterone (PROG) (AID 2283442).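 For AC50: human H295R adrenal cells primed with 10 µM forskolin before dosing.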 The following applies: actives raise or lower the signal. The essentials:
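Progesterone read-out: HPLC-MS/MS on MTBE extracts of conditioned medium after 48 h chemical exposure of forskolin-primed (10 uM, 48 h) H295R cells. Gain or loss of signal was fitted relative to DMSO baseline.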

Test [10] deals with Estrogen receptor (Homo sapiens) (UniProt P03372). As to the kind of experiment: OT_ERa_GFPERaERE_0120: Odyssey Thera (OT) 2-hour HeLa Transcription Induction Assay for Estrogen Receptor (AID 2283382; active = hit-call score of the fitted dose curve at least 0.9, where 1 is the maximum). Put shortly: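 Cells (human cervical HeLa) receive compound, incubate 2 hours, then are imaged for fluorescent reporter induction. Images are quantified by high content analysis, and activity is fitted as gain of signal against DMSO.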
Sequence of Estrogen receptor (Homo sapiens) (P03372 whole entry, looked up): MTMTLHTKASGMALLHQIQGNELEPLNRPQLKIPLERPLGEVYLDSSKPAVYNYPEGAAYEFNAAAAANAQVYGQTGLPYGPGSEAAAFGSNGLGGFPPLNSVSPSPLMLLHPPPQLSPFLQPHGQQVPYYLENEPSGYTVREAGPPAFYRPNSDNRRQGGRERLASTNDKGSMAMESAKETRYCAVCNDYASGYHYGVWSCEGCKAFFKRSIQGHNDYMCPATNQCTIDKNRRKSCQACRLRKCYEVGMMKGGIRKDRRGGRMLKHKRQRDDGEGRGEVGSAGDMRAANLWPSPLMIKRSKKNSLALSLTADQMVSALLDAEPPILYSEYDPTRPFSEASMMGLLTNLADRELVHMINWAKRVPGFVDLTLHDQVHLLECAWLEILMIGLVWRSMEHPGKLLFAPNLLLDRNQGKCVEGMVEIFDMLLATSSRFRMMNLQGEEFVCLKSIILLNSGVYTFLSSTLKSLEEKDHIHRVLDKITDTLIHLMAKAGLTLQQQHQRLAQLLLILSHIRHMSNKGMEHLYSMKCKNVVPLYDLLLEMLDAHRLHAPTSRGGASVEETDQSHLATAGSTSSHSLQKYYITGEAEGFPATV

For test [11], the target named is Retinoic acid receptor RXR-alpha (Homo sapiens) (UniProt P19793). As to the kind of experiment: OT_NURR1_NURR1RXRa_1440: Odyssey Thera (OT) 24-hour HEK293T Protein Complementation Assay for Nurr1/retinoid X receptor (RXR) (AID 2283386; active = hit-call score of the fitted dose curve at least 0.9, where 1 is the maximum). Put shortly:
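Steps: fragment-tagged Nurr1 and RXRα expressed in HEK293T; compounds added; after 24 h, complemented reporter quantified by fluorescence intensity; signal increase over DMSO fitted as the single endpoint.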

Test [12] has as its target Peroxisome proliferator-activated receptor gamma (Homo sapiens) (UniProt P37231). Briefly: OT_PPARg_PPARgSRC1_0480: Odyssey Thera (OT) 8-hour Protein-Complementation Assay for Peroxisome Proliferator-activated Receptor Gamma / SRC-1 Co-activator (AID 2283387; active = hit-call score of the fitted dose curve at least 0.9, where 1 is the maximum;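 note: nuclear to cytoplasmic split Venus YFP fluorescence ratio reporting PPARg SRC-1 interaction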). Put shortly: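 Read-out: 488 nm N/C fluorescence ratio from complemented Venus YFP fragments, ≥350 cells per image, gain-of-signal fitted against DMSO baseline. Fusions of PPARg/SRC-1 with IFP1/IFP2 expressed transiently in HEK293T; compounds applied 8 h.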

Test [13] has the same target. Briefly: OT_PPARg_PPARgSRC1_1440: Odyssey Thera (OT) 24-hour Protein-Complementation Assay for Peroxisome Proliferator-activated Receptor Gamma/ SRC-1 Co-activator (AID 2283388; active = hit-call score of the fitted dose curve at least 0.9, where 1 is the maximum;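 note: nuclear to cytoplasmic ratio of reconstituted Venus YFP fluorescence in fixed imaged cells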). Put shortly:
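Readout: nuclear-to-cytoplasmic 488 nm fluorescence ratio, ≥350 cells per image, 8 images per well, after 24 h compound exposure of HEK293T expressing PPARg/SRC-1 split-YFP fusions. Activity fitted in positive direction against DMSO.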

Test [14] concerns the target Retinoic acid receptor RXR-alpha (Homo sapiens) (UniProt P19793). Briefly: OT_NURR1_NURR1RXRa_0480: Odyssey Thera (OT) 8-hour HEK293T Protein Complementation Assay for Nurr1/retinoid X receptor (RXR) (AID 2283385; active = hit-call score of the fitted dose curve at least 0.9, where 1 is the maximum). Put shortly: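 Interaction of bait and prey reconstitutes a functional reporter, whose fluorescence was measured in HEK293T cells dosed with compound for 8 hours. Signal gain relative to DMSO defined the single endpoint.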

Read-out in test [15]: Tumor necrosis factor receptor superfamily member 6 (Homo sapiens) (UniProt P25445)
As to the kind of experiment: LTEA_HepaRG_FAS: Life Technologies and Expression Analysis (LTEA) Assay for Fas cell surface death receptor (FAS) using HepaRG (AID 2283447). To be noted: mRNA level, 48 h; actives raise or lower the signal. The essentials:
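Differentiated human HepaRG cells, pre-cultured 48 h, were exposed in duplicate for 48 h to 8-point half-log concentrations (top 100 uM, 0.5% DMSO) in serum-free induction medium; FAS mRNA measured by qRT-PCR, normalized to ACTB/GAPDH/POLR2A, bidirectional fit versus DMSO.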

Read-out in test [16]: Fatty acid synthase (Homo sapiens) (UniProt P49327)
As to the kind of experiment: LTEA_HepaRG_FASN: Life Technologies and Expression Analysis (LTEA) Assay for Fatty Acid Synthase (FASN) using HepaRG (AID 2283448). To be noted: mRNA level, 48 h; actives raise or lower the signal. The essentials: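 Cells were plated, cultured 48 h, switched to serum-free induction medium, then dosed in duplicate (max 100 uM, half-log dilutions, 0.5% DMSO) for 48 h. RNA was then isolated and FASN quantified by qRT-PCR.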

Read-out in test [17]: Cyclin D2 (CCND2), CCND2 (gene 894)
As to the kind of experiment: LTEA_HepaRG_CCND2: Life Technologies and Expression Analysis (LTEA) Assay for Cyclin D2 (CCND2) using HepaRG (AID 2283449).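 Note: CCND2 transcript measured by TaqMan qRT-PCR and normalised to three housekeeping genes.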 To be noted: mRNA level, 48 h; actives raise or lower the signal. The essentials:
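In this HepaRG study, an eight-point concentration series (max 100 uM, 0.5% DMSO) is applied for 48 h. CCND2 mRNA change is derived by qRT-PCR normalised to ACTB, GAPDH and POLR2A.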

Read-out in test [18]: Cyclin Dependent Kinase Inhibitor 1A (CDKN1A), CDKN1A (gene 1026)
Briefly: LTEA_HepaRG_CDKN1A: Life Technologies and Expression Analysis (LTEA) Assay for Cyclin Dependent Kinase Inhibitor 1A (CDKN1A) using HepaRG (AID 2283450). The following applies: mRNA level, 48 h; actives raise or lower the signal. Put shortly:
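HepaRG, 48 h dosing, 8-pt half-log series from 100 uM top, 0.5% DMSO vehicle, duplicates. Readout: TaqMan qRT-PCR of CDKN1A transcript, housekeeping-normalized (ACTB, GAPDH, POLR2A). Up/down curve fit relative to DMSO.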

Sequence of Retinoic acid receptor RXR-alpha (Homo sapiens) (P19793 whole entry, looked up, the tested form may be a part): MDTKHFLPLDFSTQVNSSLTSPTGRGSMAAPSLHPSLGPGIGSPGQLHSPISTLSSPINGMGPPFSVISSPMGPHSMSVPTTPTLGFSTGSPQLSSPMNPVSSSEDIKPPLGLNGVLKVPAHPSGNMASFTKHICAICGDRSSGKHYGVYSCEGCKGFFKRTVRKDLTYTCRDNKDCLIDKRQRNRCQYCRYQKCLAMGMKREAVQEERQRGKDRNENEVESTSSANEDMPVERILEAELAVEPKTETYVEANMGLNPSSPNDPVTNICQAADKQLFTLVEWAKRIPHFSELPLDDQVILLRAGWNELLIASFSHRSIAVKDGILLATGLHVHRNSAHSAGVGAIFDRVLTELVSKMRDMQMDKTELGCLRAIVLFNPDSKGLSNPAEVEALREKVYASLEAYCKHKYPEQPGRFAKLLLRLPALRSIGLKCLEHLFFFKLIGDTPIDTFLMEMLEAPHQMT
Sequence of Peroxisome proliferator-activated receptor gamma (Homo sapiens) (P37231 whole entry, looked up, the tested form may be a part): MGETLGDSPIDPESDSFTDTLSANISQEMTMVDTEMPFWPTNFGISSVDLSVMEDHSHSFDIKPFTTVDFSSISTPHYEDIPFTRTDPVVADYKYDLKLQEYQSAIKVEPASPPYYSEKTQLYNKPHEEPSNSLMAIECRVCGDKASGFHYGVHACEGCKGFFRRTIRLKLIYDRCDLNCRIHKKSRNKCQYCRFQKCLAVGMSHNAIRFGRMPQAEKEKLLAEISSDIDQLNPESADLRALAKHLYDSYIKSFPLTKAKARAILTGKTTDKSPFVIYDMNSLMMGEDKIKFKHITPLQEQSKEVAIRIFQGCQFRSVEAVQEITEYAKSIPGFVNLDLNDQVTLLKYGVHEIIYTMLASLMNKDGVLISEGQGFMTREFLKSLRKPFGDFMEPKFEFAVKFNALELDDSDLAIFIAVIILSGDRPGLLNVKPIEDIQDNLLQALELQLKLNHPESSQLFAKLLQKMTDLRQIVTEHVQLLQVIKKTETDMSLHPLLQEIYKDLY
Sequence of Fatty acid synthase (Homo sapiens) (P49327 whole entry, looked up): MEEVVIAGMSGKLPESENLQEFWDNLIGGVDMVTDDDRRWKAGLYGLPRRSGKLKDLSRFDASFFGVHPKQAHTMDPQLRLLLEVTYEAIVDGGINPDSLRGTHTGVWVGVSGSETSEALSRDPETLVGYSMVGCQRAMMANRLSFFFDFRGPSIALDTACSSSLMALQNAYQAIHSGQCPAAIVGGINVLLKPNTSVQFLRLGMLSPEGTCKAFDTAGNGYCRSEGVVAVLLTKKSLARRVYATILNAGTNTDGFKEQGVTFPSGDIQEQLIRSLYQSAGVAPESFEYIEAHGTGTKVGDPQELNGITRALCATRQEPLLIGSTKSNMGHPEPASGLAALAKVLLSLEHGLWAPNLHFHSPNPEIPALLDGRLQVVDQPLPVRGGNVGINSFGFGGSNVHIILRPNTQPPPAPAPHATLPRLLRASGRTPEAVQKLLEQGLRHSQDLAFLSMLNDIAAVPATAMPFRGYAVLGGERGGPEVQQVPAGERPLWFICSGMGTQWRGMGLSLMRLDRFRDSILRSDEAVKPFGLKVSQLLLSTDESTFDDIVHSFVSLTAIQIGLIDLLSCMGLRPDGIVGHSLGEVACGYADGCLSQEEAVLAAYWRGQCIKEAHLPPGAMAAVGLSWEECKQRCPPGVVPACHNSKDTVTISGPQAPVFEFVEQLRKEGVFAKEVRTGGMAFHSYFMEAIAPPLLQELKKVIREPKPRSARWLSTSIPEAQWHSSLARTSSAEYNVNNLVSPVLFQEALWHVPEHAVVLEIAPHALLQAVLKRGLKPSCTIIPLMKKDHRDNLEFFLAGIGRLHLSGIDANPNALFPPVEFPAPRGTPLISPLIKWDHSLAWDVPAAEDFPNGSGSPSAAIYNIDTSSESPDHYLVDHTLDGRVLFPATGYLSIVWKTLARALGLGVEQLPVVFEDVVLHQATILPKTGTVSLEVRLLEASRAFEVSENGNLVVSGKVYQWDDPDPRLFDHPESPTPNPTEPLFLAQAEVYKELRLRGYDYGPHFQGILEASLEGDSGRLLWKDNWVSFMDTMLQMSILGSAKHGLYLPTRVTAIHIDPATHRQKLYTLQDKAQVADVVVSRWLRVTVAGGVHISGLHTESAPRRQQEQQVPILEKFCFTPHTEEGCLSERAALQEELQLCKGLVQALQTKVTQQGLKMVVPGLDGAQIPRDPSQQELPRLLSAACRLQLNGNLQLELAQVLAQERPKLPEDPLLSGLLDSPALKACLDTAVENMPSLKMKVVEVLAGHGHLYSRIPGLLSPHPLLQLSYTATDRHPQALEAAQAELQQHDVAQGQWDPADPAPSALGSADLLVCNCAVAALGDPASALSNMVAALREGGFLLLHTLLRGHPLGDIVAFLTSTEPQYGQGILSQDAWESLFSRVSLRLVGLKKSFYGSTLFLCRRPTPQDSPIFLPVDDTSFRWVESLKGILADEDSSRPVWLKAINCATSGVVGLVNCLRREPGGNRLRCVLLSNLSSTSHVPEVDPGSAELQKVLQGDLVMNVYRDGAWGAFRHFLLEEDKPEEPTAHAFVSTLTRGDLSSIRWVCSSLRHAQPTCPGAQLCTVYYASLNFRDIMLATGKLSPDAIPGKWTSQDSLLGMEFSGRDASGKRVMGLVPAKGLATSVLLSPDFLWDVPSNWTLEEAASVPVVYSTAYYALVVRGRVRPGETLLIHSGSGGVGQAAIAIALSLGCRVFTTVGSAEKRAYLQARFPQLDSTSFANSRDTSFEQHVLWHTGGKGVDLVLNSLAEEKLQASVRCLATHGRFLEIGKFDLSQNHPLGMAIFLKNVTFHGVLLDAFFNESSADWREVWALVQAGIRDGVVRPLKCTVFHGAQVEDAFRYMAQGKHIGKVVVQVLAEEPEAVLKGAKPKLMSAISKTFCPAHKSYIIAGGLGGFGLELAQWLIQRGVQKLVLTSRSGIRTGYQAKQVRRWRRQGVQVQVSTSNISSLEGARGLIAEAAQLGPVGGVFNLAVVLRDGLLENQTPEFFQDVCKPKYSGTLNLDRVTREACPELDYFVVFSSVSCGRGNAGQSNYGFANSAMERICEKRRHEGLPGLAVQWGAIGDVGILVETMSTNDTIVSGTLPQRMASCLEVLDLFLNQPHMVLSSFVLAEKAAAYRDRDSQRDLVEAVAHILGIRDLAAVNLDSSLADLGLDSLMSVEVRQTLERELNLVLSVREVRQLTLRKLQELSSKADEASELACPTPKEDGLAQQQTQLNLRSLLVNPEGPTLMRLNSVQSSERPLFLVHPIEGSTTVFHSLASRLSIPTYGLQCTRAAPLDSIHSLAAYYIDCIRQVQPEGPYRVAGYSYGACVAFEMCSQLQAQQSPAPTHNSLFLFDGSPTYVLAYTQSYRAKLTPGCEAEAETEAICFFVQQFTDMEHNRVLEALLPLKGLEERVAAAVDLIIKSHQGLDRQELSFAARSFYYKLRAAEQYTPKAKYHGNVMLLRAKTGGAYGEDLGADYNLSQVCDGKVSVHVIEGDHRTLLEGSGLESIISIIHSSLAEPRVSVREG

For the molecule `OCCCO`, the call in [1], in test [2], in [3], in test [4], in test [5] and in [6] was inactive. Besides, the result in test [7], in test [8] and in test [9] was inactive.
Take `CC=CC(=O)C1=C(C)C=CCC1(C)C`: the molecule was called inactive in test [1], in test [2], in [3], in [4], in [5] and in [6]. Also, in [9], the result was inactive.
For `CCCCCCC(C)O` (stereo not given), the result in [10], in test [11], in test [12] and in test [13] was inactive.
As for `CN1CCc2cccc3c2[C@H]1Cc1ccc(O)c(O)c1-3`, the outcome in test [10], in test [12] and in test [13] was inactive.
Take `C[C@]12CC[C@@H]3c4ccc(O)cc4CC[C@H]3[C@@H]1CC[C@@H]2O`: the call in [14], in test [11], in test [12], in test [13], in test [3] and in test [15] was inactive. In addition, the result in test [16] and in test [17] was inactive. Moreover, the AC50 is 4.37 µM (active) in test [1]; 1.57 µM (active) in test [2]; 2.63 µM (active) in test [5]; 3.8 µM (active) in test [6]; 5 µM (active) in test [9]; 80.3 µM (active) in test [18].
As for `O=Cc1ccccc1O`, the molecule was classed as inactive in test [10], in [12] and in [13].
Consider `CC(=N[Si](C)(C)C)O[Si](C)(C)C`, for which the outcome in [1], in [2], in test [3], in test [4], in test [5] and in test [6] was inactive. Also, the molecule was called inactive in test [9].
Regarding `CC/C(=C(\c1ccccc1)c1ccc(OCCN(C)C)cc1)c1ccccc1`, the concentration at half-maximal activity (AC50) is 11.5 µM (active) in [14]; 10.4 µM (active) and 11.5 µM (active) in [11]; 0.136 µM (active) in [1]; 0.311 µM (active) in [2]; 0.161 µM (active) in test [3]; 0.222 µM (active) in test [6]. In addition, the figures for the AC50 in test [9] and in test [15] were 0.141 µM (active) and 71.4 µM (active), respectively. Moreover, the molecule was called inactive in test [12], in [13], in test [1], in test [2], in [3] and in test [5]. Further, the outcome in test [6], in [9], in [15], in [16], in [17] and in test [18] was inactive.
`CC(CCO)CC(C)(C)C` (stereo not given): the molecule was classed as inactive in test [10], in [12] and in test [13].
As for `CC(=O)Oc1c(C)c(C)c2c(c1C)CC[C@@](C)(CCC[C@H](C)CCC[C@H](C)CCCC(C)C)O2`, the call in test [10], in test [12] and in test [13] was inactive.
In the case of `O=C(OCc1ccccc1)c1ccccc1O`, the outcome in test [10], in [1], in test [2], in test [5], in test [6] and in [7] was inactive. Also, in test [8], the outcome was inactive. Further, the AC50 in test [3] and in test [9] was 50 µM (active) each time.
With `NCCN1CCNCC1`, the molecule was classed as inactive in [10], in [11] and in [13].
